Assay outcomes (PubChem BioAssay)
SARS PLpro yeast – inhibitors of SARS-CoV papain-like protease in yeast. S. cerevisiae expressing SARS-CoV PLpro, growth rescue. Potency, µM (titrated, usually from 32.9 µM), usual class: activators. 330,000 compounds, 0.19% hits; calls by dose curve; note: nearly all actives have a fitted effect of over 55% in size
Pf growth 96h – P. falciparum growth inhibition at 96 hours; P. falciparum luciferase reporter growth, 96 h; Potency, µM (doses to about 28.7 µM), most hits filed as inhibitors; AID 504834; 320,000 compounds, 6.9% hits
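Cell-based qHTS: luciferase-tagged P. falciparum in erythrocytes (2% hematocrit, 0.05% parasitemia final) incubated with compounds for 96 hours, 37 C, 5% CO2; luciferase detection reagent then added and luminescence measured.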
Pf growth 48h – P. falciparum growth inhibition at 48 hours (one generation). P. falciparum luciferase growth in erythrocytes, 48 h. Potency, µM (highest dose often 28.7 µM), most hits filed as inhibitors. 310,000 compounds, 5.9% hits. AID 504832
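Compounds are pin-transferred into medium, infected erythrocytes (2% hematocrit, 0.1% parasitemia final) are added, and plates sit one parasite generation at 37 C in 5% CO2. Detection reagent is then added and luminescence measured.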
AMA1 RON2 block – inhibitors of Plasmodium falciparum AMA1-RON2 interaction; AlphaScreen AMA1-biotinylated RON2 peptide binding; Potency, µM (top dose mostly 58.2 µM), actives largely listed as inhibitors; 360,000 compounds, 0.2% hits; AID 720542; note: nearly all actives have a fitted effect of over 45% in size
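AMA1 (3D7) with his tag at 25 nM final met compounds first, then biotinylated RON2 peptide at 25 nM; detection used donor plus acceptor beads, 10 µg/mL apiece, read by AlphaScreen after 30 min at room temperature.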
Cycloheximide cs – affects cycloheximide protein synthesis inhibition readout, counter-screen; max response, %; AID 2314; 300,000 compounds, 12% hits; cell reporter, cycloheximide protein synthesis inhibition counterscreen; in the data active = max response mostly above about 13%, no sharp cut-off; inactive = mostly below about 14%; note: read at 38.3 µM for the half of the compounds with a filed dose
Shiga inhibitor – Shiga toxin inhibition; AID 2315; inhibition, % at 38.7 µM; Vero cells, Shiga toxin protein synthesis inhibition reporter; 290,000 compounds, 9.2% hits; in the data active = inhibition mostly above about 28%, no sharp cut-off; inactive = mostly below about 43%
Each line names hits and unclear results; the compound was inactive in the other large screens. Compounds with a hit are over-represented: about 19% of the library has one in this group of screens. Unless noted, calls come from the whole dose curve; as a rule, active = well fitted curve in the direction sought with a large enough effect; inconclusive = small, poorly fitted or top-dose-only effect, or another doubt; inactive = no such curve, though single readings can be large; an effect the other way counts as inactive or inconclusive.

CCN(CC)c1ccc(/C=N/n2nnnc2N)c(O)c1	Cycloheximide cs 14
COc1cccc(-c2csc(N3CCN(C(=S)Nc4ccccc4Cl)CC3)n2)c1	Pf growth 96h inconclusive, Pf growth 48h 13µM
COc1cccc(C(=O)Cn2c(=O)n(CC3CCCO3)c(=O)c3ccccc32)c1 (stereo not drawn)	Pf growth 96h 12µM (no result: Pf growth 48h)
Cn1ncc2c(N3CCN(c4ccc(Cl)c(Cl)c4)CC3)ncnc21	Pf growth 96h inconclusive, Pf growth 48h 9.28µM
OCCNCC(O)CN1c2ccccc2Sc2ccccc21 (stereo not drawn)	Pf growth 96h inconclusive, Pf growth 48h inconclusive
CC(=O)Nc1ccc(/C=C/c2ccc3c([N+](=O)[O-])cccc3n2)cc1	Cycloheximide cs 33, Shiga inhibitor 70
CCCN(CCC)S(=O)(=O)c1ccc(Cl)c([N+](=O)[O-])c1	none
O=C(N/N=C1\CC2CC=CC12)c1ccc(Br)cc1 (stereo not drawn)	none
CN(CC(=O)Nc1ccccc1Cl)CC(=O)Nc1sc2c(c1C(N)=O)CCC2	Pf growth 96h inconclusive (no result: Cycloheximide cs, Shiga inhibitor)
Cc1nnc(NC(=O)c2ccc3ccccc3c2)s1	Cycloheximide cs 31, Shiga inhibitor 74
O=C(NCC1CC1)c1ccc(Oc2cc(Cl)cc(Cl)c2)o1	Pf growth 96h 9.3µM, Pf growth 48h 12µM
O=C(c1cc(COc2ccc3ncccc3c2)on1)N1CCC[C@H]1CO	Pf growth 96h inconclusive, Cycloheximide cs 34, Shiga inhibitor 56
CSc1nc(-c2ccccc2)[nH]c(=S)c1C(C)=O	Pf growth 96h 9.3µM (no result: Pf growth 48h)
COc1ccc(C(=O)Nc2nc3ccc(OC)cc3s2)cc1	Cycloheximide cs 39, Shiga inhibitor 68
COc1ccc(CN=Cc2[nH]c3ccc(Br)c(Cl)c3c2O)cc1	Pf growth 96h inconclusive, Pf growth 48h 3.7µM
CCN(CC)c1ccc(S(=O)(=O)N2CCOCC2)cc1NC(=O)COC(=O)C1=COCCO1	none (no result: SARS PLpro yeast, Pf growth 96h, Pf growth 48h, Cycloheximide cs, Shiga inhibitor)
CN(C(=O)NC(=O)C1=C(N2CCOCC2)/C(=C/c2ccccc2)CC1)S(C)(=O)=O	Cycloheximide cs 29, Shiga inhibitor 53 (no result: Pf growth 96h)
Cn1cccc1-c1cc(C(=O)N/N=C/C=C/c2ccccc2)[nH]n1	Pf growth 96h inconclusive, Pf growth 48h inconclusive
COCCN=c1scc(-c2ccccc2)n1/N=C/c1c[nH]c2ccccc12	Pf growth 96h inconclusive, Pf growth 48h inconclusive, AMA1 RON2 block inconclusive, Cycloheximide cs 17
CCC1CCCCN1C(=O)CCn1c(=O)oc2ccccc21 (stereo not drawn)	none (no result: SARS PLpro yeast, Pf growth 96h, Pf growth 48h, Cycloheximide cs, Shiga inhibitor)
O=C(N/N=C/c1ccoc1)c1cc(Br)ccc1O	Cycloheximide cs 31
CCc1ccc(S(=O)(=O)/N=C2\C=C(NS(=O)(=O)c3ccccc3)C(=O)c3ccccc32)cc1	Cycloheximide cs 30, Shiga inhibitor 44
CCN(CC)S(=O)(=O)c1ccc(C(=O)NCC(c2ccc(OC)cc2)N2CCOCC2)cc1 (stereo not drawn)	Pf growth 96h inconclusive, Pf growth 48h inconclusive
COCCCNC(=O)c1ccc2c(=O)n(Cc3ccc(OC)cc3)c(=O)[nH]c2c1	Pf growth 96h inconclusive
CCCC(=O)OC[C@@H](OC(=O)CCC)[C@@H](OC(=O)CCC)[C@H](Cn1c2nc(=O)[nH]c(=O)c-2nc2cc(C)c(C)cc21)OC(=O)CCC	Pf growth 96h 12µM, Pf growth 48h inconclusive (no result: SARS PLpro yeast, AMA1 RON2 block, Cycloheximide cs, Shiga inhibitor)
O=C(N/N=C/c1cccs1)c1ccc(NC(=O)c2ccccc2Cl)cc1	none
CC(C)(C)Nc1c2ccccc2nc2ccccc12	Pf growth 48h inconclusive
Cc1cc(NC(=O)c2ccco2)c(=O)n(Cc2cccc(C(F)(F)F)c2)c1	none
CCOc1ccc(/C=N/NC(=O)Nc2ccccc2)cc1	Cycloheximide cs 41.1, Shiga inhibitor 69.4
COc1cccc(N2CCN(C(=O)c3cccc(NC(=O)C4=C(C)OCCS4)c3)CC2)c1	none (no result: SARS PLpro yeast, Pf growth 96h, Pf growth 48h, Cycloheximide cs, Shiga inhibitor)
Cc1cc(C(=O)NCCc2ccc(S(=O)(=O)NC(=O)NN3CCCCCC3)cc2)no1	none (no result: SARS PLpro yeast, AMA1 RON2 block)
N/C(=N\OC(=O)/C=C/c1ccccc1)c1cccnc1	Pf growth 48h inconclusive, Cycloheximide cs 32, Shiga inhibitor 70
O=C(NNc1nc2ccccc2s1)Nc1ccc(F)cc1	Cycloheximide cs 62, Shiga inhibitor 85
Cc1nn(C2CCS(=O)(=O)C2)c(C)c1C=O (stereo not drawn)	none
Cc1oc2c(CN3CCOCC3)c(O)ccc2c(=O)c1-c1ccc(Cl)cc1	Pf growth 96h 9.3µM, Pf growth 48h inconclusive
O=C(c1cc(-c2ccncc2)nc2ccccc12)N1CCN(c2ncccn2)CC1	none (no result: Pf growth 96h, Pf growth 48h, Cycloheximide cs, Shiga inhibitor)
COc1cc(-c2cc(C(=O)Nc3ccc(S(N)(=O)=O)cc3)c3ccccc3n2)cc(OC)c1OC	Pf growth 96h inconclusive, Pf growth 48h inconclusive
O=C(c1cc(COc2ccc3ncccc3c2)on1)N1CCCC(O)C1 (stereo not drawn)	Pf growth 96h inconclusive
Cc1ccc(Cn2c(=N)c(C#N)cc3c(=O)n4cccc(C)c4nc32)cc1	Pf growth 96h 15µM (no result: AMA1 RON2 block)
Cn1c(=O)c2c(SCC(=O)N3CCCC3)nc(CC(C)(C)C)nc2n(C)c1=O	SARS PLpro yeast inconclusive, Pf growth 96h 13µM
COc1cc(/C=N/n2nnnc2N)cc(OC)c1OC	none
Cc1cc(C)c2[nH]c(C(=O)Nc3ccc(F)cc3Br)cc2c1	Cycloheximide cs 34, Shiga inhibitor 67
C=C(C)CN(CC)C(=O)CSc1ccc(S(=O)(=O)N2CCN(C)CC2)cn1	Pf growth 96h inconclusive, Pf growth 48h 10µM (no result: Cycloheximide cs, Shiga inhibitor)
CCOC(=O)C[N+](CC)(CC)CC#Cc1ccccc1	none
O=C(c1ccc(S(=O)(=O)N2CCCCCC2)cc1)N1CCN(Cc2ccccc2)CC1	Pf growth 96h inconclusive, Pf growth 48h inconclusive (no result: Cycloheximide cs, Shiga inhibitor)
CCOc1ccc(CCNC(=O)COC(=O)c2cccc(S(=O)(=O)N3CCOCC3)c2)cc1OCC	Pf growth 96h inconclusive, Pf growth 48h 9.28µM (no result: Cycloheximide cs, Shiga inhibitor)
COc1cccc(CN(Cc2cccnc2)S(=O)(=O)c2ccc(-n3cnnn3)c(C)c2)c1	Pf growth 48h inconclusive (no result: Pf growth 96h)
COc1cc(OC)cc(C(=O)NCCNC(=O)c2ccco2)c1	none
O=C(NCc1ccc(Cl)cc1)c1csc(-c2cccnc2)n1	Pf growth 48h inconclusive
Cc1c(C(=O)OCC(=O)Nc2ccc(C(N)=O)cc2)cccc1[N+](=O)[O-]	none
Cc1ccc(C)c(OCCC(=O)Nc2cc(S(=O)(=O)N3CCCCC3)ccc2C)c1	none (no result: Pf growth 96h, Pf growth 48h, Cycloheximide cs, Shiga inhibitor)
CCOc1ccc(CNS(=O)(=O)c2ccc(-c3ccc(=O)[nH]n3)o2)cc1OC	Pf growth 96h inconclusive, Pf growth 48h inconclusive
COc1ccc(NC(=O)c2cc3ccccc3cc2OC)cc1	SARS PLpro yeast inconclusive, Pf growth 48h inconclusive, Cycloheximide cs 29
Cc1ccc(N=CC=C2OC(C)(C)C(C)(C)O2)cc1	Pf growth 96h inconclusive, Pf growth 48h inconclusive, Cycloheximide cs 20.1, Shiga inhibitor 66.1
COc1cc(OC)c2ccc(=O)oc2c1C(CC(=O)N1CCCC(C)C1)c1ccc2c(c1)OCO2 (stereo not drawn)	Pf growth 96h inconclusive, Pf growth 48h inconclusive
